Values joined by “and” are separate entries in the source; they are usually repeats but may differ in a detail not shown here. Identical values can stand only once. Results filed as inconclusive are left out. Active and inactive are the calls of the source. Unless noted, calls come from the whole dose curve; as a rule, active = well fitted curve in the direction sought with a large enough effect; inconclusive = small, poorly fitted or top-dose-only effect, or another doubt; inactive = no such curve, though single readings can be large; an effect the other way counts as inactive or inconclusive.

Assay [1] in a line: qHTS Assay for Identifying Gametocytocidal Compounds (AID 743244).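 Note: % is set by controls: 0 for no effect and ±100 for the full control effect; actives lower the fluorescent signal which means gametocytes are killed.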 As to conditions: P. falciparum 3D7 stage III-V gametocytes, alamarBlue, 72 h; max response: stronger effect = lower value. The method, boiled down:
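In this qHTS viability screen, late-stage 3D7 gametocytes are incubated with compound for 72 h, then with alamarBlue for 24 h; reduced resorufin fluorescence marks killing.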
On the technique in general: qHTS replaces the single test concentration by a dilution series.

A short description of assay [2]: P-glycoprotein substrates identified in KB-8-5-11 adenocarcinoma cell line, qHTS therapeutic library screen (AID 1346987). Note: nearly all actives have a fitted effect of over 65% in size. Note: potency is the fitted concentration of half-maximal effect. The method, boiled down:
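In this qHTS, P-gp-rich KB-8-5-11 cells received library compounds across a concentration range. Viability was quantified by luminescence after 72 h at 37 degree C.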

Assay [3] is described as follows: AP1 Signaling Pathway (AID 357; active = well fitted curve in either direction with a large enough effect, not every such curve was filed as active;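 note: ME-180 reporter cells stimulated with EGF at its EC50 level; % is set by controls: 0 for no effect and ±100 for the full control effect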). The method, boiled down: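 Beta-lactamase reporter under AP-1 response element, ME-180 background. Stimulus: EC50 EGF. Compound exposure 5 h, 37 °C. Detection: CCF4, 2.5 h RT, 460/530 nm. Values: AC50 from titration.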
Assay [4] concerns the target Cytochrome P450 1A2 (Homo sapiens) (UniProt P05177). Description: p450-cyp1a2 (AID 410; calls by dose curve;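 note: -100% = full effect of reference inhibitor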). The essentials:
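20nM CYP1A2, 100uM Luciferin-ME (=Km), 100mM KPO4; cpd 10 min RT; +NADPH regen, 60 min RT; stop/detect 20 min; luminescence. Normalized to furafylline 57 uM = full inhibition.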

A short description of assay [5]: Stat Signaling Pathway (AID 446; active = well fitted curve in either direction with a large enough effect, not every such curve was filed as active;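 note: ME-180 cervical cancer cells given 40 pM IL-6 alongside compound; SIE-controlled beta-lactamase reporter measured as 460/530 nm FRET emission ratio; % is set by controls: 0 for no effect and ±100 for the full control effect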). The essentials: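 Compound effects on IL-6-induced STAT reporter activity were measured in ME-180 cells. After overnight culture, cells were co-treated with 40 pM IL-6 for 5 hrs before beta-lactamase substrate loading at room temperature.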
For assay [6], the target named is Glucocorticoid receptor (Homo sapiens) (UniProt P04150). Description: GR-GFP Redistribution (AID 450;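 active = compounds whose dose series gives a full or clear partial fitted curve of increased nuclear translocation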; note: potency is the fitted concentration of half-maximal effect). As to conditions: U2OS GR-GFP nuclear translocation, laser cytometry, 2 h.
Assay [7] has the same target. Description: GR-EFC Redistribution (AID 451; calls by dose curve; note: potency is the fitted concentration of half-maximal effect). As to conditions: CHO-K1 GR-EFC translocation, beta-gal luminescence, 2 h. The essentials: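 Translocation of GR-ED fusion to nuclear EA restores b-gal, read by luminescence after 1 h room-temperature detection. Engineered CHO-K1 biosensor cells, 1,000/well, exposed 2 h at 37 C to titrations up to 46 uM final.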
In assay [8] the target is 3',5'-cyclic-AMP phosphodiesterase 4B (Homo sapiens) (UniProt Q07343). Briefly: qHTS Assay for Inhibitors of PDE-IV (AID 607; active = well fitted activation curve with a large enough effect in the main read-out, with a control signal flat, not every such curve was filed as active; note: % of control where 0% means no effect). The essentials: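 ACTOne HEK293 cells carry a modified cAMP-gated CNG channel and express endogenous PDE4; plated 1000 cells/well, compounds up to 22.9 uM final. Membrane-potential dye fluorescence (ex 535/em 590) was read; parental cells received 10 uM forskolin + 100 uM RO 20-1724.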

The target in assay [9] is Cytochrome P450 2C9 (Homo sapiens) (UniProt P11712). Description: qHTS Assay for Inhibitors and Substrates of Cytochrome P450 2C9 (AID 883). Note: % is set by controls: 0 for no effect and ±100 for the full control effect; nearly all actives have a fitted effect of over 60% in size. The essentials:
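Turnover of Luciferin-H (100uM, KM) by 10nM human CYP2C9 was measured over 60 min at 37C with NADPH regeneration; inhibitors and some substrates reduce luminescence. Data normalized to sulphaphenazole 57uM.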

Assay [10] concerns the target Cytochrome P450 3A4 (Homo sapiens) (UniProt P08684). Briefly: qHTS Assay for Inhibitors and Substrates of Cytochrome P450 3A4 (AID 884). Note: % is set by controls: 0 for no effect and ±100 for the full control effect; nearly all actives have a fitted effect of over 50% in size. The essentials:
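Luminescent readout of luciferin produced by CYP3A4 (20 nM) dealkylation of Luciferin-PPXE, 25 uM (its KM). NADPH-driven reaction ran 60 min at RT after 10 min compound preincubation; data scaled to 57 uM ketoconazole as 100% inhibition.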

Assay [11] deals with Cytochrome P450 2D6 (Homo sapiens) (UniProt P10635). Briefly: qHTS Assay for Inhibitors and Substrates of Cytochrome P450 2D6 (AID 891).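 Note: luciferin methyl ether substrate demethylated by CYP2D6 with NADPH regeneration; % is set by controls: 0 for no effect and ±100 for the full control effect; nearly all actives have a fitted effect of over 60% in size.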 The essentials: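 Luminescent read-out of luciferin formed by 5 nM human CYP2D6 demethylating 30 uM Luciferin-ME EGE (Km level) over 60 min at room temperature after NADPH regeneration addition. Data normalized to full inhibition by 1.43 uM quinidine.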

Assay [12] addresses Cytochrome P450 2C19 (Homo sapiens) (UniProt P33261). Description: qHTS Assay for Inhibitors and Substrates of Cytochrome P450 2C19 (AID 899). Note: % is set by controls: 0 for no effect and ±100 for the full control effect; nearly all actives have a fitted effect of over 60% in size. The essentials:
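Reactions contain 5nM enzyme, 10uM Luciferin-H EGE (KM) and 50mM KPO4; compound preincubates 10 min at 37C, NADPH regeneration starts turnover for 60 min. Luminescence after detection reagent gives activity.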

The nature of assay [13]: qHTS Assay for Lipid Storage Modulators (AID 1519; calls by dose curve; for activity change, negative = inhibition: % is set by controls: 0 for no effect and ±100 for the full control effect). As to conditions: Drosophila S3 cells, BODIPY lipid droplet/cell ratio, laser cytometry, cells loaded with oleic acid. The essentials: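 Cells seeded at 5,000 per well were treated with compounds over a concentration series and loaded with oleic acid (400 uM, as added). Lipid droplet fluorescence (488 nm excitation, 500-530 nm channel) was read by laser-scanning cytometry and normalized to 20 uM Triacsin C.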

For assay [14], the target named is Ubiquitin carboxyl-terminal hydrolase 1 (Homo sapiens) (UniProt O94782). Description: Inhibitors of USP1/UAF1: Pilot qHTS (AID 504865).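 Note: rhodamine fluorescence freed from ubiquitin-rhodamine substrate followed over time; top concentration of the series differs between compounds; % is set by controls: 0 for no effect and ±100 for the full control effect; nearly all actives have a fitted effect of over 35% in size.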 The essentials: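 Kinetic fluorescence assay: 1nM USP1/UAF1, 15 min compound preincubation, then 150nM Ub-Rho; 480/540 nm.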
The target of assay [15] is DNA dC->dU-editing enzyme APOBEC-3G (Homo sapiens) (UniProt Q9HC16). Briefly: qHTS for inhibitors of Vif-A3G interactions: Validation (AID 588379). Note: 0% is about no effect. The method, boiled down: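 Yellow fluorescence (Ex 488, Em 500-530) of Vif-coexpressing HeLa A3G-eYFP cells, scanned by Acumen cytometer, reports blocked A3G degradation. Cells plated at 700/well overnight at 37 deg C before compound addition, then a further overnight compound incubation at 37 deg C.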

Assay [16] is described as follows: P-glycoprotein substrates identified in KB-3-1 adenocarcinoma cell line, qHTS therapeutic library screen (AID 1346986). Note: % is set by controls: 0 for no effect and ±100 for the full control effect; nearly all actives have a fitted effect of over 60% in size. The essentials: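 Dose-response cytotoxicity, KB-3-1 vs P-gp-high KB-8-5-11, no colchicine in assay medium. Read: CellTiter-Glo at 72 h.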
Assay [17] in a line: Primary qHTS for inhibitors of nuclear receptor binding SET domain protein 2 (NSD2) in an isogenic RCH-ACV NSD2 p.E1099K mutant (9B) (AID 1645876). Note: % is set by controls: 0 for no effect and ±100 for the full control effect; nearly all actives have a fitted effect of over 70% in size.
A short description of assay [18]: Primary qHTS for inhibitors of nuclear receptor binding SET domain protein 2 (NSD2) in an RCH-ACV wild type WT cells (2C) (AID 1645877). Note: % is set by controls: 0 for no effect and ±100 for the full control effect; nearly all actives have a fitted effect of over 70% in size.
Assay [19] has as its target Glutathione peroxidase 1 (Homo sapiens) (UniProt P07203). Description: Primary qHTS Assay for Inhibitors of Recombinant Selenoprotein Glutathione Peroxidase 1 (GPX1) (AID 1845191). Note: nearly all actives have a fitted effect of over 65% in size. The essentials: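 NADPH consumption tracked by fluorescence at 340/450 nm between t=0 and t=15 min, room temperature. Final mix: 10 nM GPX1, 100 nM glutathione reductase, 1 mM GSH, 0.5 mM NADPH, 0.5 mM cumene hydroperoxide, 0.01% BSA; 30 min compound–enzyme preincubation.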

Sequence of Glucocorticoid receptor (Homo sapiens) (P04150 whole entry, looked up, the tested form may be a part): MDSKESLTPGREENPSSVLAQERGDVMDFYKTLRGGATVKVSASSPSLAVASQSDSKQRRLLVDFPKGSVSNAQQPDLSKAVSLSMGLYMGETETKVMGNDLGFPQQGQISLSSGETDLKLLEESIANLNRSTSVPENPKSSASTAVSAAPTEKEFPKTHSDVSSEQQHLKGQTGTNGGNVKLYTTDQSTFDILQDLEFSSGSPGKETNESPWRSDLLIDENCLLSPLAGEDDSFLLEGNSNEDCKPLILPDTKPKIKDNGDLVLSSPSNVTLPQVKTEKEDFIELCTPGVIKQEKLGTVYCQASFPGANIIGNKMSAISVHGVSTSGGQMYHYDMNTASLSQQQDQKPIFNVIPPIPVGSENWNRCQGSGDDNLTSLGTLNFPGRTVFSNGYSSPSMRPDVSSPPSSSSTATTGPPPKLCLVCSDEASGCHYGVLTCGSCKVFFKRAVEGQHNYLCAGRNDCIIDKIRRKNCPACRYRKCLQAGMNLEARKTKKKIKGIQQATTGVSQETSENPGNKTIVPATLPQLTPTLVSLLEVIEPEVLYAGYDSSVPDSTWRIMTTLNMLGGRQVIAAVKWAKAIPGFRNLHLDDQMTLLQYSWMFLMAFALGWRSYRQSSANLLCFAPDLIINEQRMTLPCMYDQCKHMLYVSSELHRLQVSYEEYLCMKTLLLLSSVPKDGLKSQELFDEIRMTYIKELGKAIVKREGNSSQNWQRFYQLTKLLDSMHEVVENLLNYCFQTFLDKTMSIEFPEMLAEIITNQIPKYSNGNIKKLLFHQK
Sequence of Cytochrome P450 2C9 (Homo sapiens) (P11712 whole entry, looked up): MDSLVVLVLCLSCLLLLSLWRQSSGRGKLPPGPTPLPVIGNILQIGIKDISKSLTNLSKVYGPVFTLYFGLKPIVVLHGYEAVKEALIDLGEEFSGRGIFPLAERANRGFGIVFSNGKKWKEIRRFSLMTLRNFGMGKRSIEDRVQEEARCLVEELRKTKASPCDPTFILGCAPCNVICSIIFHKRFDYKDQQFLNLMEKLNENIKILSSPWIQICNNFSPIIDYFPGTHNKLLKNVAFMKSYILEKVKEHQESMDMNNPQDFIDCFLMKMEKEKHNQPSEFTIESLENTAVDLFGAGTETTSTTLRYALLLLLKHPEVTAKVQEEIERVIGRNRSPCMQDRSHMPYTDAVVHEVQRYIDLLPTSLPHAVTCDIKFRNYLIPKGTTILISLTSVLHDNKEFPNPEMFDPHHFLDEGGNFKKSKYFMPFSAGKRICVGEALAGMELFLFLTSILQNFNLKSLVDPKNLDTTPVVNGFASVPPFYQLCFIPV
Sequence of Cytochrome P450 1A2 (Homo sapiens) (P05177 whole entry, looked up): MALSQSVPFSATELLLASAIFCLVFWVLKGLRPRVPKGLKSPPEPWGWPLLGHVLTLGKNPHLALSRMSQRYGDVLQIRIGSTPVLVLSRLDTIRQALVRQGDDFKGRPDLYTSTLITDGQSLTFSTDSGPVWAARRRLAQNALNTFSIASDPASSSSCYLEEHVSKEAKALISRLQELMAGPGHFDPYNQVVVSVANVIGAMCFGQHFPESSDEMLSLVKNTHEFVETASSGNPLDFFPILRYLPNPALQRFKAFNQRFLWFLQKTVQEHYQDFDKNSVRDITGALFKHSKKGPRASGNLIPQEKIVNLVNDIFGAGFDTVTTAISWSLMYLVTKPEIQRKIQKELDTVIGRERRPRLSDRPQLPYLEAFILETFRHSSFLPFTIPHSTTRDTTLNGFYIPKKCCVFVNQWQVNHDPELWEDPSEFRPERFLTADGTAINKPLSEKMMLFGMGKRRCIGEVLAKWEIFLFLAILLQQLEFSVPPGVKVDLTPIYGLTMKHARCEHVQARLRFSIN
Sequence of Cytochrome P450 3A4 (Homo sapiens) (P08684 whole entry, looked up): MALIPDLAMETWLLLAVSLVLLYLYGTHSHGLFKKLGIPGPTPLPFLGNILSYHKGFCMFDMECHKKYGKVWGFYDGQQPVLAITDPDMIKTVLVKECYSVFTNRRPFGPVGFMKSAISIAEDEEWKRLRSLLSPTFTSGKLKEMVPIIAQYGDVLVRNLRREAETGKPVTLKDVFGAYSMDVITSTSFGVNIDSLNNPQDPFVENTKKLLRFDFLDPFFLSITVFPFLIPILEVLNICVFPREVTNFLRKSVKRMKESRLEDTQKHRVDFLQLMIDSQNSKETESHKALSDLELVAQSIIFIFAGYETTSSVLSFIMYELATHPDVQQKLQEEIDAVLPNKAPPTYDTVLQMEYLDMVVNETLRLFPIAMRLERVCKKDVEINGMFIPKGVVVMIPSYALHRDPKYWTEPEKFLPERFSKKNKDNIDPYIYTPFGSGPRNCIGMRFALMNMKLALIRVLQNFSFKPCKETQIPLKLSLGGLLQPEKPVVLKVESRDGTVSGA
Sequence of 3',5'-cyclic-AMP phosphodiesterase 4B (Homo sapiens) (Q07343 whole entry, looked up): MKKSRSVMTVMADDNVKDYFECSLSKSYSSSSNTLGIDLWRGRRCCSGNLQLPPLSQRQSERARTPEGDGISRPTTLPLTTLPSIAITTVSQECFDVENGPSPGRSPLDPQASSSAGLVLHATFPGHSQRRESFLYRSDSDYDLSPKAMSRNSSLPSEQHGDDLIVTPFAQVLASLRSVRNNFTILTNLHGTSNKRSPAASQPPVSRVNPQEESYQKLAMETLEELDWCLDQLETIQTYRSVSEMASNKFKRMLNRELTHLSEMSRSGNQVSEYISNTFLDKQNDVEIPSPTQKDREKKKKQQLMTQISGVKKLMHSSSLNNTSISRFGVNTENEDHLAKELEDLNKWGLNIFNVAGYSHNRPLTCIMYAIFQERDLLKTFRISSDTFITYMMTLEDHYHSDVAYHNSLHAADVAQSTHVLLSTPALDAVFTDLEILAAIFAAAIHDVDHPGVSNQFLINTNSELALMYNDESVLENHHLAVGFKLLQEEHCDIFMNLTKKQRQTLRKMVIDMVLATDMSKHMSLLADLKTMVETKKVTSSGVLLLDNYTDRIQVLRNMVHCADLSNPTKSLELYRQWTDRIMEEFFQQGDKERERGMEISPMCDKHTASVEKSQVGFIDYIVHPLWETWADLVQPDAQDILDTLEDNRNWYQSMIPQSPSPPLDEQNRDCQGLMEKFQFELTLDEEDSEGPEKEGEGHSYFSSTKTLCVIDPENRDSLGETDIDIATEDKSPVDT
Sequence of Cytochrome P450 2C19 (Homo sapiens) (P33261 whole entry, looked up): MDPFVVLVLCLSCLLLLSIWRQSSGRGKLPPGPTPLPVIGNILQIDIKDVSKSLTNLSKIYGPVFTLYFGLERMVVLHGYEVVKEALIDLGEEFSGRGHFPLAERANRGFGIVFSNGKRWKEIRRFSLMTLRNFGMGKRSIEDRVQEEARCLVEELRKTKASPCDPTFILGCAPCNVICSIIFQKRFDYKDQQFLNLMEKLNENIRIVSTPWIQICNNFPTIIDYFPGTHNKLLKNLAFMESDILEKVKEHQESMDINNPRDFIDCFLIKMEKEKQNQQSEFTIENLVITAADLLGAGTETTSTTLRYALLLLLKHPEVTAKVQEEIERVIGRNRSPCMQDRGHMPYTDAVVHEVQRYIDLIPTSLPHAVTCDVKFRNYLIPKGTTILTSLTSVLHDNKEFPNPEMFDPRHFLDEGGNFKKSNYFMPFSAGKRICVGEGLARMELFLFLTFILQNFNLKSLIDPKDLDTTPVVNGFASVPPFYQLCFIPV
Sequence of Cytochrome P450 2D6 (Homo sapiens) (P10635 whole entry, looked up): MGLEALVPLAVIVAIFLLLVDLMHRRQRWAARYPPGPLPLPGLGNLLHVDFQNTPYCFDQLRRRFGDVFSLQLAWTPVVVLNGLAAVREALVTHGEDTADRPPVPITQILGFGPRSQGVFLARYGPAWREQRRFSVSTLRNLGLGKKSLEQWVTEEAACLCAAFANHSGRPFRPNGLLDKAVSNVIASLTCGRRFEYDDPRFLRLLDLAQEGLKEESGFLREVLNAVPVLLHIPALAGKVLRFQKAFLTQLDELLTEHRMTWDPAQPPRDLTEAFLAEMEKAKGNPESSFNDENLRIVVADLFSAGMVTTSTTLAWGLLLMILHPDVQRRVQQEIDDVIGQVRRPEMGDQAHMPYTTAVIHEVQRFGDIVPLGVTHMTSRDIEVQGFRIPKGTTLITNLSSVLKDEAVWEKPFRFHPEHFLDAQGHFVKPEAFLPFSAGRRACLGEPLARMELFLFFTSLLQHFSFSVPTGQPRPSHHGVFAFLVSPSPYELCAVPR
Sequence of DNA dC->dU-editing enzyme APOBEC-3G (Homo sapiens) (Q9HC16 whole entry, looked up): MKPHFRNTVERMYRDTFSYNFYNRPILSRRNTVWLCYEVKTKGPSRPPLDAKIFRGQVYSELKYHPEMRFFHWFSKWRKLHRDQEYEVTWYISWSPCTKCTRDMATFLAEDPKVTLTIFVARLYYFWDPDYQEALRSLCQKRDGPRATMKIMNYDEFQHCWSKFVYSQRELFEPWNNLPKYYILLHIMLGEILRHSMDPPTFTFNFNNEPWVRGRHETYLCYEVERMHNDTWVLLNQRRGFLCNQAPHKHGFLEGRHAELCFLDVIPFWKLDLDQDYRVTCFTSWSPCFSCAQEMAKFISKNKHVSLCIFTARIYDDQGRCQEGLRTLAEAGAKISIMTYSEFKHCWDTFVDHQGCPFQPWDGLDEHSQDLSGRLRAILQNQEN
Sequence of Glutathione peroxidase 1 (Homo sapiens) (P07203 whole entry, looked up): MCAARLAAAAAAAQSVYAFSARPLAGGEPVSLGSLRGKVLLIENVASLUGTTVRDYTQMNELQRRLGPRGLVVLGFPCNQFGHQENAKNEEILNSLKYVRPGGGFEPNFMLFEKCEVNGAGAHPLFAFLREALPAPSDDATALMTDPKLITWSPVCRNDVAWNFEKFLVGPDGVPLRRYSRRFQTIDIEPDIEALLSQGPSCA

`COc1cc([C@@H]2c3cc4c(cc3[C@@H](O)[C@H]3COC(=O)[C@H]23)OCO4)cc(OC)c1O`: the max response in assay [1] was 5.77% (inactive). The Potency in assay [2] is 651 nM (active).
Take `COc1ccn(C)c(=O)c1C#N`: the result in assay [3] and in assay [5] was inactive. The Potency entry in [4], in assay [8], in assay [9], in assay [10], in assay [11] and in assay [12] was “inactive” each time. Moreover, the Potency entry in [14], in assay [15], in assay [16], in assay [2], in [17] and in [18] was “inactive” in each case. In addition, the Potency entry in [19] was “inactive”. For the same compound, the Potency in assay [6] is > 20.6 µM (inactive) and > 46 µM (inactive); in [7], > 20.6 µM (inactive) and > 46 µM (inactive). The values for the activity change, negative = inhibition in assay [13] (at 25.7 µM (top of the series)) and in assay [13] (at 57.5 µM (top of the series)) were -0.52% (inactive) and 1.07% (inactive), respectively. Further, the max response was 4.19% and -22.1% in assay [13] (measured here: cell count channel max response); 5.59% and -19.6% in assay [13] (measured here: lipid channel max response).

Source of the values: PubChem BioAssay (NCATS).
